Laboratory results as given in the supplement of paper PMC10127200.
Structures can show the parent of a compound that is named as a salt.

Key:
Assay in all cases: Euclidean distance of Cell Painting phenotypic profile (signed KS, 77 features) to DMSO centroid (dimensionless distance); 5 or 10 uM (library dependent); higher = stronger phenotypic change vs DMSO (phenoactivity)
Conditions in all cases: 48 h
786-O = test system: 786-O
Summary of the method: (§1)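 Harmony extracted 77 features from 20X confocal images (9 fields/well) of stained cells, scoring each as a signed Kolmogorov-Smirnov statistic against same-plate vehicle wells. The cells, five cancer lines and a healthy fibroblast line, had received library compounds for 48 h at 10 or 5 uM depending on library, with 0.1% DMSO final. Phenoactivity is the Euclidean distance from each plate-position-corrected, correlation-weighted, top-dose replicate-averaged profile to the median vehicle profile.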

A549 = test system: A549
Summary of the method: as §1

DU145 = test system: DU145
Summary of the method: as §1

FB = test system: FB
Summary of the method: as §1

HEPG2 = test system: HEPG2
Summary of the method: as §1

OVCAR4 = test system: OVCAR4
Summary of the method: as §1

| SMILES | Euclidean distance (786-O) | Euclidean distance (A549) | Euclidean distance (DU145) | Euclidean distance (FB) | Euclidean distance (HEPG2) | Euclidean distance (OVCAR4) |
| --- | --- | --- | --- | --- | --- | --- |
| COc1cc2c3cc1Oc1c(OC)c(OC)cc4c1[C@@H](Cc1ccc(O)c(c1)Oc1ccc(cc1)C[C@@H]3N(C)CC2)N(C)CC4 [Berbamine] | 2.93 | 3.17 | 2.1 | 3.91 | 2.29 | 2.64 |
| COc1ccccc1[C@H](Cn1c(=O)n(C(C)(C)C(=O)O)c(=O)c2c(C)c(-c3ncco3)sc21)OC1CCOCC1 [Firsocostat (GS-0976)] | 0.952 | 0.95 | 1.31 | 1.74 | 1.31 | 1.15 |
| C=CC(=O)Nc1cccc(Sc2nc(Nc3ccc(N4CCN(C)CC4)cc3)ncc2Cl)c1 | 2.96 | 3.04 | 2.04 | 3.82 | 3.02 | 2.64 |
| CCCCC(=O)N(Cc1ccc(-c2ccccc2-c2nnn[nH]2)cc1)[C@H](C(=O)O)C(C)C [Valsartan] | 1.68 | 1.17 | 0.682 | 0.799 | 0.48 | 0.776 |
| COc1ccc(-c2ccc3ncc4c(c3c2)n(-c2ccc(N3CCNCC3)c(C(F)(F)F)c2)c(=O)n4C)cn1 | 6.24 | 5.51 | 7.61 | 6.11 | 5.69 | 5.98 |
| COc1ccc(-c2coc3cc(O)ccc3c2=O)cc1 [Formononetin] | 0.921 | 0.857 | 0.599 | 1.07 | 0.662 | 1.13 |
| COc1ccc(Cl)cc1NC(=O)Nc1cc(C)nc2ccccc12 | 1.14 | 1.85 | 1.06 | 1.02 | 0.631 | 1.47 |
| Oc1c(I)cc(I)c2cccnc12 [Diiodohydroxyquinoline] | 1.24 | 1.68 | 0.746 | 1.01 | 0.677 | 1.2 |
| Nc1nc2[nH]cc(CCc3ccc(C(=O)N[C@@H](CCC(=O)O)C(=O)O)cc3)c2c(=O)[nH]1 [Pemetrexed Disodium Hydrate] | 2.12 | 2.97 | 1.28 | 0.937 | 2.46 | 2.8 |
| Clc1ccc(CCC(Cn2ccnc2)Sc2c(Cl)cccc2Cl)cc1 (configuration not stated) [Butoconazole] | 1.21 | 0.956 | 1.06 | 1.04 | 1.4 | 1.31 |
| CC(C)Cc1ccc([C@@H](C)C(=O)NS(C)(=O)=O)cc1 [Reparixin (Repertaxin)] | 1.16 | 0.942 | 0.933 | 1.09 | 1.25 | 1.04 |
| CCCCCCNC(=O)n1cc(F)c(=O)[nH]c1=O [Carmofur] | 2.44 | 2.89 | 1.27 | 2.91 | 2.49 | 2.82 |
| CC(C)C[C@H](NC(=O)[C@@H](COC(C)(C)C)NC(=O)[C@H](Cc1ccc(O)cc1)NC(=O)[C@H](CO)NC(=O)[C@H](Cc1c[nH]c2ccccc12)NC(=O)[C@H](Cc1cnc[nH]1)NC(=O)[C@@H]1CCC(=O)N1)C(=O)N[C@@H](CCCNC(=N)N)C(=O)N1CCC[C@H]1C(=O)NNC(N)=O [Goserelin Acetate] | 1.49 | 0.535 | 2.39 | 0.568 | 0.784 | 1.07 |
| Cn1cc(-c2ccc(S(=O)(=O)n3ccc(/C=C/C(=O)Nc4ccccc4N)c3)cc2)cn1 | 2.25 | 2.63 | 2.82 | 2.84 | 3.21 | 3.37 |
| CCOC(=O)N1CCC(=C2c3ccc(Cl)cc3CCc3cccnc32)CC1 [Loratadine] | 1.17 | 1.34 | 0.839 | 1.05 | 1.48 | 1.1 |
| C#C[C@]1(O)CC[C@H]2[C@@H]3CCc4cc(O)ccc4[C@H]3CC[C@@]21C [Ethinyl Estradiol] | 1.42 | 0.969 | 1.83 | 1.09 | 0.768 | 1.82 |
| O=C(Nc1cc(C(F)(F)F)ccc1N1CCCCC1)c1ccncc1 | 0.961 | 1.47 | 0.983 | 0.794 | 0.96 | 1.67 |
| CCOC(=O)c1ccc(C#Cc2ccc3c(c2)C(C)(C)CCS3)nc1 [Tazarotene] | 1.01 | 1.14 | 0.728 | 2.31 | 0.556 | 1.27 |
| Oc1ccc(-c2nc(-c3ccc(F)cc3)c(-c3ccncc3)[nH]2)cc1 | 1.58 | 0.841 | 1.39 | 1.38 | 2.99 | 2.17 |
| CCC[C@@H]1C[C@@H](C(=O)N[C@@H]([C@H]2O[C@H](SC)[C@H](O)[C@@H](O)[C@H]2O)[C@@H](C)O)N(C)C1 [Lincomycin HCl] | 1.49 | 0.984 | 0.817 | 1.01 | 0.457 | 1.31 |
| CCC1=C[C@@H]2CN(C1)Cc1c([nH]c3ccccc13)[C@@](C(=O)OC)(c1cc3c(cc1OC)N(C)[C@H]1[C@@](O)(C(=O)OC)[C@H](OC(C)=O)[C@]4(CC)C=CCN5CC[C@]31[C@@H]54)C2 [Vinorelbine Tartrate] | 3.19 | 3.7 | 4.27 | 3.46 | 2.97 | 3.03 |
| Cc1cnc(-c2cnc(NCCNc3ccc(C#N)cn3)nc2-c2ccc(Cl)cc2Cl)[nH]1 | 1.86 | 2.18 | 1.61 | 1.12 | 1.15 | 1.13 |
| O=C(O)[C@H](O)Cc1ccc(O)c(O)c1 [Danshensu] | 1.51 | 1.33 | 0.736 | 0.877 | 1.33 | 1.65 |
| CO[C@H]1C[C@@H]2CC[C@@H](C)[C@@](O)(O2)C(=O)C(=O)N2CCCC[C@H]2C(=O)O[C@H]([C@H](C)C[C@@H]2CC[C@@H](OC(=O)C(C)(CO)CO)[C@H](OC)C2)CC(=O)[C@H](C)/C=C(\C)[C@@H](O)[C@@H](OC)C(=O)[C@H](C)C[C@H](C)/C=C/C=C/C=C/1C | 3.03 | 1.74 | 1.55 | 2.95 | 1.69 | 2.08 |

| SMILES | Euclidean distance (786-O) | Euclidean distance (A549) | Euclidean distance (DU145) | Euclidean distance (FB) | Euclidean distance (HEPG2) | Euclidean distance (OVCAR4) |
| --- | --- | --- | --- | --- | --- | --- |
| O=C(O)c1cccnc1Nc1cccc(C(F)(F)F)c1 [Niflumic acid] | 0.923 | 1.01 | 1.02 | 1.24 | 1.19 | 1.26 |
| Cc1cccc(-c2[nH]c(C(C)(C)C)nc2-c2ccc3c(c2)OCO3)n1 | 1.83 | 1.76 | 0.978 | 2.17 | 1.99 | 1.62 |
| N=C(N)NC(=O)c1nc(Cl)c(N)nc1N [Amiloride HCl] | 1.05 | 0.988 | 0.844 | 0.922 | 1.33 | 0.94 |
| C[C@@H](Oc1cc(-c2cnn(C3CCNCC3)c2)cnc1N)c1c(Cl)ccc(F)c1Cl | 3.69 | 4.3 | 3.56 | 5.27 | 4.27 | 4.15 |
| CC(=O)OCC1=C(C(=O)O)N2C(=O)[C@@H](NC(=O)Cc3cccs3)[C@H]2SC1 [Cephalothin] | 1.38 | 0.786 | 0.824 | 1.24 | 1.28 | 1.23 |
| CCN(CC)Cc1cc(Nc2ccnc3cc(Cl)ccc23)ccc1O [Amodiaquine hydrochloride] | 2.94 | 2.7 | 1.67 | 3.45 | 2.69 | 2.51 |
| Cn1nnc(-c2ccc(-c3ccc(N4C[C@H](CO)OC4=O)cc3F)cn2)n1 [Tedizolid] | 1.38 | 1.13 | 0.583 | 0.908 | 1 | 1.01 |
| COc1ccc([C@H]2CNC(=O)C2)cc1OC1CCCC1 [S- (+)-Rolipram] | 1.12 | 1.46 | 1 | 0.792 | 1.24 | 1.49 |
| CC(C)C[C@H](NC(=O)[C@H](Cc1ccccc1)NC(=O)c1cnccn1)B(O)O [Bortezomib] | 5.28 | 3.87 | 6.56 | 6.53 | 4.55 | 5.51 |
| N[C@@H](CCC(=O)N[C@@H](CS)C(=O)NCC(=O)O)C(=O)O [Glutathione] | 1.52 | 1.12 | 1.48 | 1.03 | 0.978 | 1.55 |
| Cc1cn(-c2cc(NC(=O)c3ccc(C)c(Nc4nccc(-c5cnccn5)n4)c3)cc(C(F)(F)F)c2)cn1 [Radotinib] | 1.61 | 1.33 | 1.78 | 1.12 | 0.843 | 1.17 |
| O=c1ccc2ccc(OCCCCN3CCN(c4cccc5sccc45)CC3)cc2[nH]1 [Brexpiprazole] | 1.47 | 1.82 | 2.84 | 1.52 | 2.28 | 1.15 |
| Cn1cc(Nc2nccc(N3C[C@H]4CC[C@@H](C3)N4C(=O)[C@@H]3CC3(F)F)n2)cn1 | 1.66 | 1.31 | 0.715 | 2.16 | 0.594 | 3.68 |
| CN(C)[C@@H]1C(O)=C(C(N)=O)C(=O)[C@@]2(O)C(O)=C3C(=O)c4c(O)cccc4[C@@](C)(O)[C@H]3[C@H](O)[C@@H]12 [Oxytetracycline Dihydrate] | 1.33 | 0.832 | 1.09 | 1.19 | 1.9 | 1.3 |
| Oc1ccc(Cl)c2cccnc12 [Cloxiquine] | 1.62 | 2.13 | 1.92 | 2.66 | 1.62 | 1.97 |
| CCOc1ccccc1OC(c1ccccc1)C1CNCCO1 (configuration not stated) [Reboxetine mesylate] | 1.05 | 0.873 | 2.32 | 0.844 | 2.49 | 0.786 |
| CO[C@H]1/C=C/O[C@@]2(C)Oc3c(C)c(O)c4c(c3C2=O)C2=NC3(CCN(CC(C)C)CC3)NC2=C(NC(=O)/C(C)=C\C=C\[C@H](C)[C@H](O)[C@@H](C)[C@@H](O)[C@@H](C)[C@H](OC(C)=O)[C@@H]1C)C4=O [Rifabutin] | 1.26 | 0.759 | 1.51 | 1.08 | 2.11 | 1.35 |
| Cn1c(=O)c2[nH]cnc2n(C)c1=O [Aminophylline] | 1.11 | 1.06 | 0.75 | 0.798 | 0.585 | 0.841 |
| CCc1nc(-c2cccc(C)c2)c(-c2ccnc(NC(=O)c3ccccc3)c2)s1 | 1.58 | 0.983 | 1.46 | 1.37 | 1.19 | 1.34 |
| CC(C)(C)NS(=O)(=O)c1cncc(-c2cc(F)c3nc(N)nn3c2)c1 | 0.676 | 0.836 | 1.2 | 1.61 | 0.94 | 1.09 |
| CC[C@H]1OC(=O)C[C@@H](O)[C@H](C)[C@@H](O[C@@H]2O[C@H](C)[C@@H](O[C@H]3C[C@@](C)(O)[C@@H](O)[C@H](C)O3)[C@H](N(C)C)[C@H]2O)[C@@H](CC=O)C[C@@H](C)C(=O)/C=C/C(C)=C/[C@@H]1CO[C@@H]1O[C@H](C)[C@@H](O)[C@@H](OC)[C@H]1OC [Tylosin] | 0.535 | 1.08 | 0.612 | 0.794 | 0.42 | 0.917 |
| CN1CCC(COc2cnc(-c3cccc(Cn4nc(-c5cccc(C#N)c5)ccc4=O)c3)nc2)CC1 | 1.74 | 3.89 | 2.96 | 2.46 | 1.76 | 1.52 |
| COc1cc2c(Oc3ccc4[nH]c(C)cc4c3F)ccnc2cc1OCC1(N)CC1 [Anlotinib (AL3818) dihydrochloride] | 3.26 | 3.7 | 2.73 | 3.46 | 3.11 | 3.17 |
